Activity calls are given as the source filed them.

In PubChem BioAssay one finds composite z-score and z-score data, which are given here for five compounds.

Assay [1] is described as follows: small molecules captured by biotinylated probe aFSTL3 – biochemical, small-molecule microarray, fluorescence 635/667, stem cell growth factor project, primary screen (AID 1064).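 Also: measures binding of the biotinylated anti-FSTL3 antibody to printed compounds.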 The conditions noted are these: higher = more signal.
Assay [2] is described as follows: binders from COS7 lysate, DM2A8 probe, primary screen, torsin A project, cell lysate, small-molecule microarray, fluorescence 635/667 (AID 1065). To be noted: higher = more signal, COS7 lysate expressing mutant human TOR1A.
A short description of assay [3]: small molecules captured by biotinylated probe aFGF2 – biochemical, small-molecule microarray, fluorescence 635/667, stem cell growth factor project, primary screen (AID 1067).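 Also: measures binding of biotinylated aFGF2 protein to printed compounds on slides; z-score merges feature fluorescence and signal-to-noise across triplicate slides.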 To be noted: higher = more signal.
A short description of assay [4]: small molecules captured by biotinylated probe aFGF10 – biochemical, small-molecule microarray, fluorescence 635/667, stem cell growth factor project, primary screen (AID 1071).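 Also: score merges 667 nm spot intensity and signal to noise from triplicate slides.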 To be noted: higher = more signal.
For assay [5], the target named is Neurogenic locus notch homolog protein 2 (Homo sapiens) (UniProt Q04721). Nature of the assay: small molecules binding Notch2 protein – biochemical, small-molecule microarray, 635 nm fluorescence, stem cell growth factors, primary screen (AID 1073). The conditions noted are these: higher = more signal.
The target of assay [6] is Pro-neuregulin-1, membrane-bound isoform (Homo sapiens) (UniProt Q02297). The assay can be described thus: small molecules binding neuregulin-1 protein – biochemical, small-molecule microarray, fluorescence 635/667, psychiatric disease protein project, primary screen (AID 1075).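 Also: score combines 667 nm spot fluorescence with signal to noise.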 To be noted: NRG1 binding, 635 nm fluorescence, higher = more signal.
The test system of assay [7] is Neuregulin-1 EGF-like domain. Nature of the assay: small molecules binding NRG1 EGF domain – biochemical, small-molecule microarray, 635 nm fluorescence, primary screen (AID 1081).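 Also: binding of the protein to compounds printed on small-molecule microarray slides.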 The conditions noted are these: higher = more signal.
Assay [8] can be described thus: FRG1 expression reporter modulators in myotubes – cell-based, C2C12 myotubes, firefly/Renilla luciferase, luminescence, FRG1 inhibition for FSHD, primary screen (AID 1084). The conditions noted are these: FRG1 promoter luciferase, higher = more signal, called active from +8 up or from −8 down.
Assay [9] in a line: small molecules captured by biotinylated probe aFST – biochemical, small-molecule microarray, fluorescence 635/667, stem cell growth factor project, primary screen (AID 1086).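 Also: score merges 667 nm fluorescence with signal-to-noise of each printed compound spot.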 To be noted: higher = more signal.
A short description of assay [10]: binders of probe aHhip on microarray, primary screen, stem cell growth factor project, biochemical, small-molecule microarray, fluorescence 635/667 (AID 1087).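 Also: score merges spot fluorescence at 667nm with spot signal to noise ratio.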 The conditions noted are these: higher = more signal.
The subject of assay [11] is PRMT1 (protein arginine N-methyltransferase 1). The assay can be described thus: small molecules binding arginine methyltransferase PRMT1 – biochemical, small-molecule microarray, 635 nm fluorescence, primary screen (AID 1088).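 Also: binding of Prmt1 protein to compounds spotted on small-molecule microarray slides.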 To be noted: higher = more signal.
Assay [12] is described as follows: growth effects on S. cerevisiae YJM789 – YJM789 clinical isolate, OD600, 24 h, basal, primary screen (AID 1089).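 Also: growth of clinical yeast isolate S. cerevisiae YJM 789 seeded 1000 cells per well; test concentration not given here.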 To be noted: higher = more signal, called active from +8 up or from −8 down.
Assay [13] is described as follows: S. pombe growth modifiers, basal conditions – strain 972, OD600, 24 h, no modulator, primary screen (AID 1090).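 Also: basal condition with compound alone and no growth modifier present; test concentration not given here.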 The conditions noted are these: S. pombe 972 growth, higher = more signal, called active from +8 up or from −8 down.
A short description of assay [14]: budding yeast growth modifiers under rapamycin – strain BY4716, OD600, 96 h, primary screen (AID 1091). Also: test concentration not given here. To be noted: S. cerevisiae BY4716 + rapamycin, higher = more signal, called active from +8 up or from −8 down.
Assay [15] deals with Torsin-1A-interacting protein 2 (Homo sapiens) (UniProt Q8NFQ8). Nature of the assay: small molecules binding lysate-expressed LULL1 – cell lysate, human LULL1 lysate, 635/667 nm fluorescence, primary screen (AID 1092).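 Also: score merges per-feature 667 nm fluorescence with signal-to-noise.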 To be noted: small-molecule microarray, hLULL1 lysate binding, 635 nm fluorescence; higher = more signal.
The nature of assay [16]: optical density change of DRC41 E. coli – strain DRC41, OD650, 24 h, E. coli filamentation project, primary screen (AID 1093).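 Also: MC1000 strain lacking acrAB efflux and sulA so SOS filamentation is blocked; test concentration not given here.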 The conditions noted are these: E. coli DRC41 growth, higher = more signal, called active from +8 up or from −8 down.
Assay [17] is described as follows: probe aLefty2 binding to arrayed compounds – biochemical, biotinylated probe, 635/667 nm fluorescence, primary screen (AID 1094).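 Also: score merges spot fluorescence near 667 nm with spot signal-to-noise ratio.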 To be noted: small-molecule microarray, higher = more signal.
For assay [18], the system named is Noggin (protein binding on small-molecule microarray). The assay can be described thus: small molecules binding Noggin protein – biochemical, 635/667 nm fluorescence, primary screen (AID 1095).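 Also: score merges 667 nm feature fluorescence with signal to noise over triplicate slides.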 To be noted: 635 nm fluorescence, higher = more signal.
Assay [19] concerns the target Neurogenic locus notch homolog protein 3 (Homo sapiens) (UniProt Q9UM47). Nature of the assay: small molecules binding NOTCH3 protein – biochemical, 635/667 nm fluorescence, primary screen (AID 1096). The conditions noted are these: small-molecule microarray, 635 nm fluorescence, higher = more signal.
A short description of assay [20]: probe aEGFR binding to arrayed compounds – biochemical, biotinylated probe, 635/667 nm fluorescence, primary screen (AID 1097).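 Also: probe is a biotinylated anti-EGFR antibody binding compounds printed on slides; score combines fluorescence near 667 nm and signal to noise of each spot.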 The conditions noted are these: small-molecule microarray, higher = more signal.

Chain of Torsin-1A-interacting protein 2 (Homo sapiens) (Q8NFQ8 whole entry, looked up): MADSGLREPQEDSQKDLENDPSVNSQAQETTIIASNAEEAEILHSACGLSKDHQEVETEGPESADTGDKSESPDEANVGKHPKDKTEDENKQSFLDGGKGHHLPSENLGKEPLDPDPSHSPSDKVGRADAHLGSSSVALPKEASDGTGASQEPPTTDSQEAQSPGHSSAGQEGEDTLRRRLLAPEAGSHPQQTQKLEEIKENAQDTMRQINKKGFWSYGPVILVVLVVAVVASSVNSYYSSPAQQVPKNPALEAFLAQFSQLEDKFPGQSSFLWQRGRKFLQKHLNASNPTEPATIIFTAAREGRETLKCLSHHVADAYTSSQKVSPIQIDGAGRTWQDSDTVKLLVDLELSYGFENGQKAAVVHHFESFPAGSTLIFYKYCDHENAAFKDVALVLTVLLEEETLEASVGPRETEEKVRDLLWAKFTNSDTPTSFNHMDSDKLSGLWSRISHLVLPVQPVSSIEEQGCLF
Chain of Pro-neuregulin-1, membrane-bound isoform (Homo sapiens) (Q02297 whole entry, looked up, the tested form may be a part, canonical isoform): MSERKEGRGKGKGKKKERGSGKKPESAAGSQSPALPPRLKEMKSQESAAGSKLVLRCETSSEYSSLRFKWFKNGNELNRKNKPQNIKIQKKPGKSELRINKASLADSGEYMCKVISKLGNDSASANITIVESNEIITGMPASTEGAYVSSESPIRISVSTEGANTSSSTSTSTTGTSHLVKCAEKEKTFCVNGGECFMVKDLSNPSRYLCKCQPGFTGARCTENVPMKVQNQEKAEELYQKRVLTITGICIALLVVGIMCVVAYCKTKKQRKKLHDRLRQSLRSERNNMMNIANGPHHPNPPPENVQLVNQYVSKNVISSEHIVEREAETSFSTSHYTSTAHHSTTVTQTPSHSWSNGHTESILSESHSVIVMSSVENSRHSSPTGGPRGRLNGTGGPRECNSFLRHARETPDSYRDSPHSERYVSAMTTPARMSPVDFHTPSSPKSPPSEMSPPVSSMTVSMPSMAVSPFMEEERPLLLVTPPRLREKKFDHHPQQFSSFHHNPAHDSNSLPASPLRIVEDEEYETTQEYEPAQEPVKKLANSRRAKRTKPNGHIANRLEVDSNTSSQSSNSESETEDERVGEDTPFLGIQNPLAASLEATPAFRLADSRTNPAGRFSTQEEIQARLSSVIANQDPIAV
Chain of Neurogenic locus notch homolog protein 3 (Homo sapiens) (Q9UM47 whole entry, looked up): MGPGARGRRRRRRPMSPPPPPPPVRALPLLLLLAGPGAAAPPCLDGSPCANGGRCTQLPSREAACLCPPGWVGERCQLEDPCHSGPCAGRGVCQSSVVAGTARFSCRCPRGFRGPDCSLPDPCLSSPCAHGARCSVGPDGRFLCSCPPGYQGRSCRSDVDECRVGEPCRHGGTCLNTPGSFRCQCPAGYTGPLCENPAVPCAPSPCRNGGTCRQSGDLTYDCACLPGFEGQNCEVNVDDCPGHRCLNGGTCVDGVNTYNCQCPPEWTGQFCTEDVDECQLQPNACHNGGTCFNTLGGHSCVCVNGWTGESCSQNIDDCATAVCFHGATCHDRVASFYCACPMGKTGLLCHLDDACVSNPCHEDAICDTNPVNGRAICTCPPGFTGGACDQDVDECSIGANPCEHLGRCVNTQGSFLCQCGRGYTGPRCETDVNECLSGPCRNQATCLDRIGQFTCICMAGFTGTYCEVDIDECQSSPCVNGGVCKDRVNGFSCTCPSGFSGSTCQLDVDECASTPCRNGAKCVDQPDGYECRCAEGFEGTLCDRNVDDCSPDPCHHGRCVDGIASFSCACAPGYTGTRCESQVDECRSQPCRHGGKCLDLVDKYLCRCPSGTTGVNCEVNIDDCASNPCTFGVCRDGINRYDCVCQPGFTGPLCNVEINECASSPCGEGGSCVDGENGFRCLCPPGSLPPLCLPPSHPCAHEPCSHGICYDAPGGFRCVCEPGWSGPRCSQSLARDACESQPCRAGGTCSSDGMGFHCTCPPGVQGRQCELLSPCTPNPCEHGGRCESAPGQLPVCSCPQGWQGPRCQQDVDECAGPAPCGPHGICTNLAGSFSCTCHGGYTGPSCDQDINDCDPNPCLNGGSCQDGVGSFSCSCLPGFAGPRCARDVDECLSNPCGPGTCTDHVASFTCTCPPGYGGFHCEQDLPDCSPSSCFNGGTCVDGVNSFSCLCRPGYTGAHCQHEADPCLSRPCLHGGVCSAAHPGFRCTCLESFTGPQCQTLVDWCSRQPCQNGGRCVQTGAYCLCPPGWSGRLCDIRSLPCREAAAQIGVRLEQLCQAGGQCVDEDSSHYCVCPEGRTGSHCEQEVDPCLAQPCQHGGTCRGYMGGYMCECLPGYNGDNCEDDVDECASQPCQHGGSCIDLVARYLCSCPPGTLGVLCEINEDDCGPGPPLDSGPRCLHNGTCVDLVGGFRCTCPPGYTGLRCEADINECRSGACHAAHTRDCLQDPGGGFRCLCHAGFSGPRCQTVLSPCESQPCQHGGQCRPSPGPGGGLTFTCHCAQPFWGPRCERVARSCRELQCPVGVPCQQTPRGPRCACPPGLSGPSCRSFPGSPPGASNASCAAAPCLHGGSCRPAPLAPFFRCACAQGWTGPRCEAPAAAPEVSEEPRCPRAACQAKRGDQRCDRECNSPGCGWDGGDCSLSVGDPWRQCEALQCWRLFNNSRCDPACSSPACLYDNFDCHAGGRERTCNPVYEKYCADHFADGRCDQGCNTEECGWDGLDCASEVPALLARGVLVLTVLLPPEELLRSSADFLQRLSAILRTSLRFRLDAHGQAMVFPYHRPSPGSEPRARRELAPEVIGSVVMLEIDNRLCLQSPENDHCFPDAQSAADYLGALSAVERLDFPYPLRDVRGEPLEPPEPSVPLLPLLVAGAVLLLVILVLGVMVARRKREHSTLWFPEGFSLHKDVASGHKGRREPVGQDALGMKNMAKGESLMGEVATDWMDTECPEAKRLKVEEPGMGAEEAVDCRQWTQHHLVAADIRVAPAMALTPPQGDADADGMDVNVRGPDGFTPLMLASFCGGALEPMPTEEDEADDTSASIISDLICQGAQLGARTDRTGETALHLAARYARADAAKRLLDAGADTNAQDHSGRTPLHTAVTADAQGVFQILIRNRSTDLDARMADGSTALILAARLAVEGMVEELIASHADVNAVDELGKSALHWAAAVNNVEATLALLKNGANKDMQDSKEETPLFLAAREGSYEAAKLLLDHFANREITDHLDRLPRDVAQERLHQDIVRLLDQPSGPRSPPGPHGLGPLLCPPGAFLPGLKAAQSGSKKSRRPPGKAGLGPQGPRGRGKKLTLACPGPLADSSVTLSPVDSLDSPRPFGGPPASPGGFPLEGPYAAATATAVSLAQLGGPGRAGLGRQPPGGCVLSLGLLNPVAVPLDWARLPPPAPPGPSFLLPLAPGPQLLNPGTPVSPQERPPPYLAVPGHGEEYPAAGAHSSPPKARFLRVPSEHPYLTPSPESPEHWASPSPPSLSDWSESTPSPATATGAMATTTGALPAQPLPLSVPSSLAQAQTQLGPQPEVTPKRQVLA

For `CN(C)C(=O)[C@]1(CCC(=O)OC(C)(C)C)N=C(c2ccc(OCCCO)cc2)O[C@@H]1c1ccccc1N=[N+]=[N-]`, the composite z-score in [1] is 0.542; in assay [2], 1.78; in assay [3] it was 0.147; in assay [4], 1.2; in assay [5] it was 1.36; in [6], 2.01. For the same compound, the composite z-score in [7] is 1.45; in assay [9], 1.43; in assay [10] it was -0.0867; in assay [11], 1.54; in assay [15], 3.78; in [17] it was 0.17. In addition, the composite z-score in [18] was 0.245; in [19], 0.684; in [20] it was 0.11. Moreover, the z-score is 3.22 (inactive) in [8]; 1.1 (inactive) in assay [12]; 0.626 (inactive) in assay [13]; 0.0958 (inactive) in assay [14]; 0.515 (inactive) in assay [16].
For the compound `C=CCC(OC(C)=O)[C@@H]1[C@@H](N(Cc2ccc(-c3ccccc3)cc2)C(=O)Cc2ccc(F)cc2)c2cc(OCCCO)ccc2N1C(=O)c1ccc2ccccc2n1` (stereo not given in full), the composite z-score in assay [1] was -0.12; in assay [2] it was -0.0608; in [3], 0.0198; in assay [4], -0.372; in [5], 0.0329; in assay [6], 0.164. The composite z-score in [7] was -0.421; in assay [9], 0.167; in assay [10], 0.0623; in assay [11], -0.0414; in [15] it was 0.208; in assay [17], -0.057. Besides, the composite z-score in assay [18] is -0.423; in assay [19], -0.0833; in [20] it was 0.44. In addition, the z-score is -0.649 (inactive) in assay [8]; -0.583 (inactive) in [12]; -0.0387 (inactive) in [13]; -0.527 (inactive) in assay [14]; 1.47 (inactive) in assay [16].
Regarding `CCCNC(=O)[C@@]1(c2ccc([N+](=O)[O-])cc2)CC(=O)N(CC23CC4CC(CC(C4)C2)C3)[C@@H]1c1ccc(CO)cc1`, the composite z-score in assay [1] was -0.271; in assay [2] it was 0.515; in assay [3] it was 0.0422; in assay [4] it was 0.303; in assay [5], 0.143; in assay [6] it was 0.582. For the same compound, the composite z-score turned out to be 0.791 in assay [7]; 1.13 in assay [9]; 0.358 in [10]; 0.89 in assay [11]; 0.907 in [15]; 0.164 in assay [17]. Further, the results for the composite z-score in assay [18], in assay [19] and in assay [20] were 0.701, 0.305 and 0.105, respectively. Further, the z-score in assay [8] was -1.75 (inactive); in assay [12] it was -0.057 (inactive); in [13] it was -0.403 (inactive); in [14], 4.67 (inactive); in assay [16] it was 0.156 (inactive).
With `C=C(COC)C(=O)CC[C@@H](OC(=O)c1cccnc1)c1ccc(CO)o1`, the composite z-score in assay [1] is -0.376; in assay [2], 0.0139; in [3], -0.085; in assay [4], -0.0132; in [5], 0.167; in assay [6] it was 1.16. Also, the composite z-score in assay [7] is 0.645; in [9], 0.0848; in assay [10], 0.274; in [11], 1.35; in assay [15], 0.991; in [17], -0.21. Further, the composite z-score is 0.817 in assay [18], 0.574 in assay [19] and -0.137 in assay [20]. In addition, the z-score in [8] is 0.614 (inactive); in [12] it was 0.692 (inactive); in assay [13] it was -0.0164 (inactive); in [14] it was -0.336 (inactive); in assay [16] it was 0.255 (inactive).
Regarding `COCCOC(=O)N1C(=O)[C@@]2(c3cc(C#CCCO)ccc31)[C@H](c1ccccc1OCCO)N1[C@H](c3ccccc3)[C@H](c3ccccc3)OC(=O)[C@H]1[C@@H]2C(=O)N1CCN(c2ncccn2)CC1`, the composite z-score in [1] was 0.546; in [2], -0.481; in [3], 0.0763; in [4], 0.949; in [5] it was 1.55; in [6], 1.66. For the same compound, the composite z-score in assay [7] amounted to 1.26; in [9] it was 1.4; in [10], 0.463; in assay [11], 1.54; in [15], 2.32; in assay [17] it was 0.571. The composite z-score came to 0.725 in assay [18], 1.03 in [19] and 0.339 in assay [20]. Moreover, the z-score is -1.54 (inactive) in assay [8]; 1.24 (inactive) in assay [12]; 1.08 (inactive) in assay [13]; 3.94 (inactive) in assay [14]; -0.27 (inactive) in assay [16].
